Results reported in the OligoGym collection.

molecular target: LIPA; assay: pooled miR-30 sensor sort-seq; sequence = guide strand; conditions: shRNA
Also: reference of the scale not given here.

Sequence	sensor-assay potency score (higher = more potent)
TACAAAGTAGTATTCGCCCTGC	-0.272
TTAACCATTAACAAGCATTGTA	0.00545
TTGACTATGCACCTGCTGCAGG	-0.688
TTCAGTATGACATGAGTGCAAA	-1.31
TATATCCATCTTCTGTCTCAAC	-1.24
TATGACATGAGTGCAAACGTGG	-0.073
ATCTTCTGTCTCAACTAGGTAT	-0.881
TTTGTCTCCAAATAAGTCCTTA	-0.0541
TTAACAAGCATTGTACTGTTAG	-0.745
TTACAAAGTAGTATTCGCCCTG	0.166

molecular target: LIPK; assay: as above; conditions: shRNA

Sequence	sensor-assay potency score (higher = more potent)
TATTGCTGTTGGAACTTCCATC	-0.879
TATTTAACTGTGACAACTGGAG	-0.414
TAATGTTGTATAAAGGAGGTGT	0.558
AACACCTTAACTACTCGCCTGG	-0.456
TATCTTAATCTTTTTAGCCAGT	-0.586
TTGTAGTGTGGAATCAGCTTGT	0.39
TTCCTTTCTTGTCATAACCATA	-1.36
TAGGTCTTGGTAAATTTCCTGA	-0.456
TTTCTTGTCATAACCATACATA	-0.84
TTTGTCACCAAACAACACCTTA	-0.763
TTGTTGTAACATCATACTCTTC	-0.891
TAGCTTTCGATTGCACACTTTG	-1.01

molecular target: LITAF; assay: as above; conditions: shRNA

Sequence	sensor-assay potency score (higher = more potent)
TTGCAGGAAGGACAACACATTT	-1.76
TAACTGTTAACAGCCACTGTCT	-0.461
TATAGGACAGCTGACTCACGAT	-0.462
TGACTCACGATCATCTTGTTGC	-0.0822
ACAGTAATGGTCCACGTCCTGC	-1.32
TTAACAGCCACTGTCTCTTCAT	-0.139
TAATTGGATTGTTATTGGGGAT	-0.833
TAACAGCCACTGTCTCTTCATA	-1.19
TAATGGTCCACGTCCTGCAGGG	-0.698
AATAACTGTTAACAGCCACTGT	-0.0828
ATAACTGTTAACAGCCACTGTC	-0.861
TTATAGGACAGCTGACTCACGA	0.0157

molecular target: LMO4; assay: as above; conditions: shRNA

Sequence	sensor-assay potency score (higher = more potent)
TTAAGATGATACACATTGCCTT	-0.509
TGGTGTAACAGGACGTGCCGAT	-0.601
TAACCTAATGTAGTCATTTCTG	-0.956
TAAGATGATACACATTGCCTTG	-0.884
TCACTCGCAGGAATCGACTGTC	0.214
TTCACTCGCAGGAATCGACTGT	0.156
